# Laboratory results from PubChem BioAssay AID1233 (SRMLSC, 2008).
# Potency and affinity values are given separately. Activity calls are given as the source filed them.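 Rule for the calls: active = a dose-response curve fit returns a half-maximal inhibitory concentration, extrapolated values included; inactive = the fit returns no such concentration.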
# Target: HMG-CoA reductase [Enterococcus faecalis] (UniProt Q9FD70)
# Assay: class II HMG-CoA reductase inhibition potency – biochemical, Enterococcus faecalis, confirmation (AID 1233)
# Conditions: purified E. faecalis HMGR, NADPH absorbance 340 nm kinetics; series mostly up to 100 µM
row,SMILES,outcome
1,CCN(CC)S(=O)(=O)c1cccc(C(=O)Nc2cc(C)cc(C)c2)c1,inactive
2,Cc1ccc(S(=O)(=O)N2CCCCC2)cc1C(=O)N1CCN(c2ccccn2)CC1,inactive
3,NC1=NC(=O)S/C1=C\c1ccc(F)cc1,inactive
4,N#CC(C#N)=Cc1cc2ccccc2nc1N1CCOCC1,inactive
5,Cc1ccc(Cn2nnc3c(=O)n(CC(=O)NCc4ccco4)cnc32)cc1,inactive
6,O=C(Nc1cccc(S(=O)(=O)N2CCCCCC2)c1)c1ccc2ccccc2n1,inactive
7,O=C(c1cc([N+](=O)[O-])ccc1N1CCCCC1)N1CCc2ccccc21,inactive
8,CC(=O)Nc1cccc(NC(=O)CSc2ccc(-c3cccnc3)nn2)c1,inactive
9,CCc1ccc(NC(=O)CN(c2cccc(C)c2)S(C)(=O)=O)cc1,inactive
10,CC(=O)Oc1ccccc1-c1nc(C)nc(N(C)C(C)=O)n1,inactive
11,COc1ccc2cc(C3NC(=O)c4ccccc4N3)c(Cl)nc2c1 (configuration not stated),inactive
12,COc1ccccc1CNC(=O)C1CCCN(S(=O)(=O)c2c(C)[nH]c(=O)[nH]c2=O)C1 (configuration not stated),inactive
13,CN(C(=O)CCN1C(=O)C(C)(C)Nc2ccccc21)c1ccccc1,inactive
14,COC(=O)CNC(=O)c1cc(OC)cc(OC)c1,inactive
15,CCOC(=O)C1CCN(C(=O)c2c(-c3ccccc3)noc2C)CC1,inactive
16,COc1ccc(N2CC(C)(C)C2=O)cc1,inactive
17,Cc1cccc(-n2nc(C)cc2N)c1,inactive
18,COc1ccc(C(=O)CSc2nnnn2Cc2ccccc2)cc1,inactive
19,C=CCOc1ccc(Br)cc1CNC(C)(C)C,inactive

row,SMILES,outcome
1,Cn1nnnc1SCC(=O)c1ccc(Br)s1,inactive
2,CN(Cc1ccccc1)c1nc(N)nc(Cl)c1C=O,inactive
3,CCN(Cc1ccncc1)Cc1c(O)ccc2cc(Br)ccc12,inactive
4,CC(C)NC(=O)CSc1nc2ccccc2n1CC(=O)N(C(C)C)C(C)C,inactive
5,CN(C(=O)COc1ncnc2c1cnn2-c1ccccc1)C1CCCCC1,inactive
6,CC1(C)CC(CCC(=O)Nc2ccccc2Cl)C(=O)O1 (configuration not stated),inactive
7,CCCCNC(=O)c1ccccc1NC(=O)CCSc1ccccc1,inactive
8,O=C(CCS(=O)(=O)c1cccc2nonc12)Nc1cccc2c1CCCC2,inactive
9,O=C(NCCCN1CCOCC1)c1cn(-c2ccccc2)nc1-c1cccs1,inactive
10,CN(C)CCNC(=O)c1ccc(COc2ccc(Cl)cc2Cl)cc1,inactive
11,COc1ccc(N=c2ssnc2Cl)cc1,inactive
12,Nc1c(C(=O)c2ccccc2)sc2c1c(=O)[nH]c(=O)n2-c1ccccc1,inactive
13,COCCN(C(=O)CNC(=O)c1cccs1)C(C(=O)NC1CCCCC1)c1ccco1 (configuration not stated),inactive
14,CC(=O)C1=C(O)C(=O)N(C)C1c1ccccc1F (configuration not stated),inactive
15,Cc1c(NC2(c3nnnn3-c3ccc(Br)cc3)CCCCC2)c(=O)n(-c2ccccc2)n1C,inactive
16,CCN(CC)c1ccc(/C=N/NS(=O)(=O)c2cccc([N+](=O)[O-])c2)cc1,inactive
17,CCOC(=O)Cc1csc(SCC(=O)c2c(N)n(CC(C)C)c(=O)n(C)c2=O)n1,inactive
18,CC(C)(C)C(=O)N1CCC[C@H]1C(O)(c1ccccc1)c1ccccc1,inactive
